Data: PubChem BioAssay AID602229 (The Scripps Research Institute Molecular Screening Center, 2012)
Out of some 360,000 compounds screened, about 1,300 (0.36%) were called active. The sample as a whole holds a higher share of actives than the screen did. A number with no mark means an inactive call.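 Rule for the calls: active = inhibition above the mean of all tested compounds plus 3 SD (cut at about 70% in these data); inactive = the rest.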

target: Photoreceptor-specific nuclear receptor (Homo sapiens) (UniProt Q9Y5X4); assay: NCOR release from NR2E3 in cells – cell-based, luminescence, CHO-S, Gal4-NCOR/VP16-NR2E3, primary screen (AID 602229); conditions: CHO-S Gal4-NCOR/VP16-NR2E3 two-hybrid, luciferase; at 3.98 µM; active compounds read high;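 note: 0% = DMSO with NR2E3 transfected cells and 100% = cells lacking NR2E3 construct; higher means lower luciferase signal from less NR2E3 corepressor binding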
Sequence (Q9Y5X4 whole entry, looked up, the tested form may be a part): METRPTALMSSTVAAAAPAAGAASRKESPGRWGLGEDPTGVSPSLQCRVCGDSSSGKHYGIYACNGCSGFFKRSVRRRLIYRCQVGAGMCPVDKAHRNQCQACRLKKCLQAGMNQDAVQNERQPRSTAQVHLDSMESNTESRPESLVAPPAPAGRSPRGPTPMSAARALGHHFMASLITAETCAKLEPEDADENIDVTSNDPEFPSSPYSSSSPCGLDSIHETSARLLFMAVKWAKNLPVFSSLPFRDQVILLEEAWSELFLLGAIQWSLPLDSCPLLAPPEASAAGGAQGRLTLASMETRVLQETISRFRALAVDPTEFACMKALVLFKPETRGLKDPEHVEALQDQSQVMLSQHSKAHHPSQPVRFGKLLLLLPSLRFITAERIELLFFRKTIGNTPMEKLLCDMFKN

| SMILES | inhibition of corepressor binding |
| --- | --- |
| COc1ccccc1CNc1nc(Nc2ccccc2Cl)c2sccc2n1 | 64.7% |
| OC[C@@H]1CN(Cc2ccc(F)cc2)C[C@H](n2cnc3c(NC4CCCC4)ncnc32)O1 | -45.5% |
| COc1ccccc1CCCNC(=O)C1CCC(=O)N(CCN2CCOCC2)C1 (configuration not stated) | -8.73% |
| O=C(Nc1cccc(Cl)c1)Nc1ccccc1NS(=O)(=O)c1cccs1 | -13.8% |
| O=C(Nc1ccc(Br)cc1)c1cc(S(=O)(=O)Nc2ccccn2)ccc1Cl | 0.47% |
| CCN(CC)S(=O)(=O)c1ccc(N(C)Cc2cccc(OC)c2OC)nc1 | 2.59% |
| COc1ccc(CNc2ncnc3ccccc23)cc1 | 96.1% (active) |
| COc1ccc(S(=O)(=O)Nc2cccnc2)c(Cl)c1Cl | -20.2% |
| Cn1nccc1C(=O)NC1CCCc2c1cnn2-c1ccc(F)cc1F (configuration not stated) | 107% (active) |
| Cc1nc(-c2ccc(F)cc2)c(CC(=O)Nc2cc(S(=O)(=O)N3CCCCC3)ccc2C)s1 | 82.8% (active) |
| Nc1nc(-c2sc3nc4c(cc3c2N)CCCC4)nc(N2CCOCC2)n1 | -56.6% |
| CC1(C)OC(=O)C2=C(CC(c3ccccc3)OC2CCc2ccccc2)O1 (configuration not stated) | -2.84% |
| CS(=O)(=O)N1CCN=C1SCc1ccc(F)cc1 | -6.15% |
| CN(C)C(=S)N=c1ssc(=S)n1Cc1ccco1 | 91.5% (active) |
| S=C(NN=Cc1ccccn1)Nc1ccccn1 | 52.5% |
| CCNC(=O)N1CCNC(=O)C1CC(=O)Nc1ccc(C(=O)OCC)cc1 (configuration not stated) | -12.7% |
| Cc1ccc(NS(=O)(=O)c2ccc(-c3coc(C)n3)cc2)c(C)c1 | 73.5% (active) |
| O=C(c1ccco1)N1CCN(CC(=O)N(C2CCCCC2)C2CCS(=O)(=O)C2)CC1 (configuration not stated) | -15.5% |
| Cc1cc(C(=O)NC2CC(C)(C)Cc3c2cnn3-c2ccccc2)n[nH]1 (configuration not stated) | -26.5% |
| CC1(C(=O)NS(=O)(=O)c2ccc(Cl)cc2)CCN1C(=O)CC1CCCC1 (configuration not stated) | 9.74% |
| c1ccc(C(=NNc2nc3ccccc3s2)c2ccccn2)cc1 | 89.7% (active) |

| SMILES | inhibition of corepressor binding |
| --- | --- |
| COc1cc(OC)cc(C(=O)NC(=S)N2CCN(c3ccc(C(F)(F)F)cc3[N+](=O)[O-])CC2)c1 | -27.8% |
| CCn1c(/C=C/c2ccc([N+](=O)[O-])o2)nc2ccccc2c1=O | 9.98% |
| CCOC(=O)C1=C(CNC2CCCCC2)NC(=O)NC1c1cc(C)ccc1C (configuration not stated) | -26.1% |
| Cc1ccsc1C(=O)OCC(=O)c1cc(C)n(CC2CCCO2)c1C (configuration not stated) | 89.5% (active) |
| COc1ccc(NS(=O)(=O)c2ccc(Oc3c(C#N)cccc3C#N)cc2)cc1 | 86.5% (active) |
| O=C(Nc1nnc(-c2ccccc2)o1)c1cc(-c2cccs2)nc2ccccc12 | 88.7% (active) |
| O=C(NNS(=O)(=O)Cc1ccccc1)c1ccc([N+](=O)[O-])cc1 | 0.72% |
| Cn1cc(CN2CCCCC2c2ccccn2)c(-c2ccc3c(c2)OCCO3)n1 (configuration not stated) | -4.51% |
| CC(C)OCCCNc1ncnc2c1[nH]c1ccc(F)cc12 | 75.6% (active) |
| CC(C)C1Nc2c(C(=O)O)cccc2C(Nc2ccccc2C(=O)O)C1(C)C (configuration not stated) | 6.02% |
| O=C(CCn1c(=O)oc2ccccc21)Nc1ccon1 | -8.66% |
| Cc1ccc(NC(=S)N(CCN(C)C)Cc2cccs2)cc1C | -15.7% |
| CC1CC1C(=O)OCC(=O)c1c(N)n(C)c(=O)n(C)c1=O (configuration not stated) | 4.9% |
| CC(=O)Nc1ccc(S(=O)(=O)NNC(=O)CCc2ccccc2)cc1 | -9.18% |
| Cc1ccc(S(=O)(=O)NCc2nc3ccccc3c(=O)n2N)cc1 | 22.2% |
| CCCn1c(C)cc(C(=O)COC(=O)c2c(C)nn(-c3ccccc3)c2C)c1C | 17.1% |
| COc1cccc(N(CC(=O)NC2CCCC2)C(=O)CCCC(=O)Nc2ccccn2)c1 | -5.7% |
| CCN(CC)S(=O)(=O)c1ccc(N(C)Cc2ccc(C(F)(F)F)cc2)nc1 | 91.6% (active) |
| Cc1oc2c(F)c(F)c(F)c(F)c2c1S(=O)(=O)Nc1cccc(C(F)(F)F)c1 | 110% (active) |
| CC1CCCC(NC(=O)CN2CCN(Cc3ccc(Cl)cc3)C2=O)C1C (configuration not stated) | 2.85% |
| CN(CCc1cnn(C)c1)Cc1cn(C)nc1-c1ccccc1F | -12.1% |

| SMILES | inhibition of corepressor binding |
| --- | --- |
| CCN(C(=O)CSc1nnnn1-c1ccc(OC)cc1)C1CCS(=O)(=O)C1 (configuration not stated) | -16.1% |
| Cc1cc(C(=O)OCC(=O)Nc2ccccc2Cl)c(C)o1 | -11.3% |
| CCC(C)N1C(=O)S/C(=C/c2ccc(Sc3nc4ccccc4[nH]3)o2)C1=O (configuration not stated) | 78.5% (active) |
| COc1ccc(NC(=O)C2=NNC(=O)CC2)cc1S(=O)(=O)N1CCCCC1 | -7.29% |
| Cc1ccc(S(=O)(=O)N2CCN(Cc3cccc(C)c3O)CC2)cc1 | 4.5% |
| Cc1ccnc(NC(=O)Cn2ccc([N+](=O)[O-])n2)c1 | -2.77% |
| COc1ccc(OC)c(Nc2nc3ccccc3n3cnnc23)c1 | 19.4% |
| CN(C)c1ccc(NC(=S)N(CCc2ccccc2)C2CC(=O)N(c3c(Cl)cccc3Cl)C2=O)cc1 (configuration not stated) | 0.55% |
| CCn1nc(C)c(CN2CCN(Cc3ccc(OC)c(C)c3C)C(CCO)C2)c1C (configuration not stated) | -29.8% |
| O=C1C=C(c2cccc(Cl)c2)C[C@@H](c2ccc(F)cc2)C1 | -24.8% |
| Cc1ccc(NC(=O)C(C)OC(=O)Cc2c[nH]c3ccccc23)cc1S(=O)(=O)N1CCOCC1 (configuration not stated) | 20.8% |
| OC(c1ccc(F)cc1)c1ncc(-c2cccc(C(F)(F)F)c2)[nH]1 (configuration not stated) | 30.1% |
| COc1cc(CCC(=O)Nc2ccncc2Cl)cc(OC)c1OC | -4.52% |
| COc1cc(C(=O)NCc2nnc(SCC(=O)Nc3nc4ccc(C)cc4s3)o2)cc(OC)c1OC | -10.1% |
| O=C(CCc1nnc2ccc(NCCCN3CCCC3=O)nn12)NCc1ccccc1Cl | 8.39% |
| Cc1ccc(S(=O)(=O)N2CCC3(CC2)OCCO3)c(C)c1 | -34.4% |
| COC(=O)c1sccc1NS(=O)(=O)c1ccc(F)cc1F | -9.53% |
| COc1ccc(F)cc1S(=O)(=O)N1CCCCC1 | 4.16% |
| CCc1cccc(NC(=O)C2CCCN(S(=O)(=O)c3ccc4[nH]c(=O)ccc4c3)C2)c1 (configuration not stated) | -18.2% |
| C/C(=N/NC(=S)Nc1ccccc1)c1ccc2c(c1)OCO2 | -32% |
